Results filed as inconclusive are left out. Calls of active or inactive are those of the source. The call rests on the fitted dose curve; in most records, active means well fitted curve in the direction sought with a large enough effect in the signal ratio (not every such curve was filed as active); inconclusive means small, poorly fitted or top-dose-only effect, or a change in a side signal; inactive means no such curve, though single readings can be large or run the other way; the % refers to the signal ratio.
The molecules below were run against Inositol monophosphatase 1 (Rattus norvegicus) (UniProt P97697) (assay: Confirmation Assay for Identifying the Cell-Membrane Permeable IMPase Inhibitors). Settings: CHO-M1 cells, carbachol-stimulated IP1 accumulation, HTRF ratio; series mostly up to 41.5 µM; activity change, negative = inhibition: at the top concentration.
Source text: NIH Chemical Genomics Center [NCGC] NIH Molecular Libraries Probe Production centers Network [MLPCN] MLPCN Grant: X01 MH082413-01 Assay Submitter (PI): Wei Zheng NCGC Assay Overview: Lithium has been widely used for the treatment of bipolar disorder. But lithium has a narrow therapeutic index and it can cause side effects such as thirst, weight gain, tremor, polyuria and memory problems. Although the mechanism for lithium action in treatment of bipolar disorder is still not fully understood, inhibition of inositol monophosphatase (IMPase) and the subsequent depletion of the inositol pool in living cells have been implicated as the primary therapeutic benefit of lithium therapy. Therefore, a selective IMPase inhibitor with reduced side effects might be a good drug candidate to replace lithium for the treatment of bipolar disorder. Several IMPase inhibitors have been discovered previously. However, they are not suitable for therapeutic use because of their poor cell membrane penetrability or oral bioavailability; the development of new cell-permeable IMPase inhibitors is needed. IMPase catalyzes the hydrolysis of inositol-1-phosphate (IP1) to release free inositol. Binding of an agonist to a Gq coupled GPCR results in the activation of PLC, which hydrolyzes the PIP2 to form inositol-1,4,5-trisphosphate (IP3) and diacyl glycerol (DAG). While DAG activates protein kinase C (PKC), IP3 triggers the elevation of intracellular free Ca2+. The IP3 is very rapidly inactivated by hydrolysis to IP2, IP1 and then inositol by a series of enzymes including IMPase. Free inositols are used for synthesis of PI and thus start another inositol cycle. To identify new cell-permeable IMPase inhibitors, we developed a cell-based IMPase assay in which the cytosolic IP1 is measured by a time-resolved fluorescence resonance energy transfer (TR-FRET) assay. In this assay, an IP1 specific antibody is used to detect the labeled IP1 tracer. When the cell lysate contains the elevated IP1 due to the inhibition of IMPase, the TR-FRET between the labeled antibody and IP1 tracer is disrupted resulting in a reduction in the total signal. Since the TR-FRET is used, this cell-based assay is a homogenous assay without cell wash and medium change that is suitable for assay miniaturization and HTS.
NCGC IMPase Assay Protocol Summary A Chinese hamster ovary (CHO) cell line stably expressing the M1 receptor (CHO-M1) was obtained from ATCC and maintained in F-12 Kaighn's media (Invitrogen, Carlsbad, CA, 21127) supplemented with 10 % FBS, 100 units/ml penicillin, 100 ug/ml streptomycin and 250 ug/ml geneticin at 37C, 5% CO2 in a humidified atmosphere. Before the assay, aliquots of cells were frozen and stored at -135C. The assay was performed in 1536-well format. Data are reported for both the ratio of the two emission wavelengths, and also for the component 'donor' channel, Em2=620. Data were normalized to the controls for basal activity (DMSO only) and 100% inhibition (18.4 mM LiCl). AC50 values were determined from concentration-response data modeled with the standard Hill equation. IMPase 1536-well assay protocol: (1) Plate 4 ul/well (2000 cells) of cell suspension from frozen CHO-M1 Cells in white, tissue culture treated 1536-well plates that are cultured at 37C, 5 % CO2 for 16 to 30 hours. (2) Add 23 nl/well of compound in DMSO solution. The final titration for each compound was between 0.6 nM and 46 uM. […]

Inositol monophosphatase 1 (Rattus norvegicus), sequence (P97697 whole entry, looked up): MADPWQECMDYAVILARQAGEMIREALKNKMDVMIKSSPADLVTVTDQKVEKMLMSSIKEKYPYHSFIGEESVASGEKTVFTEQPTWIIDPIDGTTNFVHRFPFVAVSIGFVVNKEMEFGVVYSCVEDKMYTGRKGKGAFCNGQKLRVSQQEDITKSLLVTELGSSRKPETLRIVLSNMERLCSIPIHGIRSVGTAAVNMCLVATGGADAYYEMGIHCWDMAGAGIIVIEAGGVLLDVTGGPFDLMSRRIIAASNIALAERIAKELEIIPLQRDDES

Activity change, negative = inhibition, inactive:
CCc1c(C)nc2c(OC)cccc2c1SCCC(=O)O -23.6%
O=C(CCC(=O)c1cccs1)NCc1cccnc1 11.4%
COc1ccc(N2CSC3=C(C#N)C(c4cccs4)CC(=O)N3C2)cc1 (stereo unspecified) -29.2%
CC1(C)Cc2c(ccc3ccccc23)C2=C(C(=O)N3CCCC3)C(=O)C(=O)N21 18.9%
CCOC(=O)c1cc2c(=O)n3ccccc3nc2n(Cc2ccco2)c1=NC(=O)c1cccnc1 -14.5%
Cc1ccc(-c2c(C(=O)Nc3ccccc3C)c(C)[nH]c(=S)c2C#N)o1 -20.4%
COc1ccc(C2c3c(ncn(CCN4CCOCC4)c3=N)Oc3ccc4ccccc4c32)cc1OC (stereo unspecified) -8.46%
CC(=O)C1=C(O)C(=O)N(Cc2ccco2)C1c1ccccc1F (stereo unspecified) -31.2%
CNC(=O)c1ccc(NC(=O)/C=C/c2cccc(F)c2)cc1 2.85%
O=P(O)(OCc1ccccc1)OCc1ccccc1 17.9%
N#CC1=C(N)Oc2n[nH]c(-c3ccccn3)c2C1c1c(F)cccc1Cl (stereo unspecified) 22.4%
N#CCN1CCC(c2cc(-c3ccco3)n[nH]2)CC1 11.4%
N#Cc1c(-c2ccc(Br)cc2)nc2n(c1=O)CCCS2 -12.4%
O=C(NC1CCS(=O)(=O)C1)C1C2CC3CC(C2)CC1C3 (stereo unspecified) 13.9%
O=C(NCCCn1ccnc1)c1cc(-c2ccncc2)nc2ccccc12 3.25%
COc1ccc(/C=C2\CCCC3C2=NN(C(=O)c2ccco2)C3c2ccc(OC)c(OC)c2)cc1OC (stereo unspecified) -14.2% [at 198 µM]
CC(C)(C)c1ccc(-c2nnc3sc(-c4ccccn4)nn23)cc1 -5.12% [at 198 µM]
C[N+](C)(CCCCCC[N+](C)(C)CCCN1C(=O)c2cccc3cccc(c23)C1=O)CCCN1C(=O)c2cccc3cccc(c23)C1=O -14.1%
COc1cccc(NC(=O)CN(C)C(C)C(=O)Nc2cc([N+](=O)[O-])ccc2Cl)c1 (stereo unspecified) 33.2%
COc1ccc2oc(-c3ccccc3)c(C(N)=O)c2c1 6.28%

Potency, active:
[Li+] 708 µM
